High-throughput results (PubChem BioAssay)
Compounds with a hit are over-represented: about 9.6% of the library has one in this group of screens.
PTEN del growth: growth suppression of PTEN-null HCT116, primary screen, cell-based, CellTiter-Glo; actives 1.2% (n = 140,000); HCT116 PTEN-null viability, 60 h; active compounds read low; viability, % at 10 µM; AID 827, 2007;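 active = viability at or below a set limit, 4 SD under the median of all tested compounds, cut at about 3.7% in these data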;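 note: PTEN knockout HCT116 line with beta catenin targeted HCT116 as companion control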
L major viab: Leishmania major promastigote growth inhibition, primary screen; Leishmania major promastigotes, resazurin fluorescence viability; inhibition, % at 10 µM; actives 9% (n = 200,000); AID 1063, 2008; in the data active = inhibition above about 50%;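 note: promastigotes grown with compound for 44 hours at 28 °C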
HCT116 bCat-KO: primary screen for growth suppressors in beta-catenin knockout HCT116 cells (colon tumor, human); actives 1.5% (n = 140,000); viability, % at 10 µM; HCT116 beta-catenin knockout viability, CellTiter-Glo, 60 h; active compounds read low;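 active = viability at or under a set limit, the compound median less 4 SD, cut at about 6% in these data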
Insulin prom up: insulin promoter activators in MIN6 cells, imaging, high-content screening, mouse beta cells; MIN6 insulin promoter-GFP reporter; active compounds read high; z-score at 5 µM; actives 0.3% (n = 190,000); AID 1625, 2009;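 active = z-score above 3 at 5 µM with at least 500 cells counted in the well; inconclusive = wells under 500 cells, flagged as cytotoxic or low count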
Insulin prom inh: inhibitors of insulin promoter-driven GFP, primary screen, imaging, TRM-6 cells (human fetal islet line), eGFP reporter, cell count; reporter expression induced with tamoxifen; inhibition, % at 2 µM; actives 0.9% (n = 130,000);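 active = inhibition above the mean plus 3 SD, with well images judged a real hit on visual review, cut at about 60% in these data, passing the limit was not always enough; inconclusive = inhibition over the cutoff but images rejected on review; inactive = inhibition not above the cutoff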
Autophagy HCS: autophagy modulators in MEF cells, primary screen, imaging, high-content, MEF GFP-LC3; MEF GFP-LC3 puncta imaging; test concentration mostly 10 µM; actives 0.98% (n = 190,000); calls only at 10 µM (by protocol); AID 463193, 2010;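 active = percentage of spot-positive cells more than 3 SD above its plate mean, without a fluorescence outlier flag or 80% toxicity; inconclusive = no clear call, values can overlap the other calls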
Each line names hits and unclear results; the compound was inactive in the other large screens.

CCCCN(CC)CCCNC(=S)Nc1ccc2nc(N3CCN(C)CC3)cc(C)c2c1	L major viab 56.2, Autophagy HCS active (no result: PTEN del growth, HCT116 bCat-KO, Insulin prom inh)
Clc1ccc(OCCCc2nc(-c3cccnc3)no2)c(Cl)c1	none (no result: Insulin prom inh)
Cc1nc2cc(-c3ccccc3)nn2c(C)c1CCC(=O)N1CCN(c2ccccc2)CC1	L major viab 87 (no result: Insulin prom inh)
CCCc1nc2sc3c(c2c(=O)[nH]1)CCCC3	none (no result: PTEN del growth, HCT116 bCat-KO, Insulin prom inh)
O=C(NCCCn1ccnc1)C(=O)NCC(c1cccnc1)N1CCN(c2ccccc2)CC1 (configuration not stated)	none
COc1ccccc1C(=O)NCc1ccccc1	none
c1ccc(-n2ncc3c(NCCN4CCCCC4)ncnc32)cc1	L major viab 98 (no result: Insulin prom inh)
COc1ccc(Cl)cc1C(=O)N(Cc1nc(-c2cccc(C)c2)no1)C(C)C	L major viab 85.1 (no result: Insulin prom inh)
COn1c(-c2ccccc2)nc2ccc(Cl)cc21	none (no result: Insulin prom inh)
CCCCCOc1ccc2oc(=O)c3c(c2c1)CCCN3C(=O)CN1CCCC(C(=O)OCC)C1 (configuration not stated)	none
Cc1cccc(C(=O)Nc2cccc(C(=O)N3CCOCC3)c2)c1	none
C/C(=N\NC(=O)c1cccc(Cl)c1)c1cccc(NC(=O)c2ccco2)c1	none
COCc1cc(C)n(CC(=O)Nc2c(C)cccc2C)c(=O)c1C#N	none (no result: PTEN del growth, HCT116 bCat-KO, Insulin prom inh)
c1ccc(-n2ncc3c(NCCN4CCOCC4)ncnc32)cc1	none (no result: Insulin prom inh)
N#CC1=C(N)NC(SCc2ccccc2)=C(C#N)C12CCCC2	none
O=C(NC(=S)Nc1cccc(Cl)c1N1CCCCC1)c1ccc2c(c1)OCCO2	L major viab 97
CCC[C@@H](NS(=O)(=O)c1ccc(C)cc1)C(=O)Oc1ccc2c3c(c(=O)oc2c1)CCC3	none (no result: Insulin prom inh)
OC1(CN2CCOCC2)C2CN3CCN(C2)CC1(c1ccccc1)C3 (configuration not stated)	none
CC(C)OC(=O)CCC1(C(=O)O)CCC(=O)NC1 (configuration not stated)	none (no result: Insulin prom inh)
O=C(NC(=S)Nc1ccc2c(c1)OCCO2)c1cccc(Br)c1	L major viab 68
COC(=O)C1C(c2ccccc2)C=CC(c2ccccc2)C1C(=O)O (configuration not stated)	none (no result: PTEN del growth, L major viab, HCT116 bCat-KO, Insulin prom inh, Autophagy HCS)
Cc1ccc(-c2[nH]ncc2/C=C(\C#N)C(=O)NC2CCCCC2)cc1	none (no result: Insulin prom inh)
CCOc1ccc(-n2c(=O)c3c4c(sc3n(CC(=O)NCC3CCCO3)c2=O)CCCC4)cc1 (configuration not stated)	none (no result: PTEN del growth, HCT116 bCat-KO)
O=C(CN1CCN(Cc2ccccc2)CC1)Nc1cccc(C(F)(F)F)c1	L major viab 65
CCOc1ccc(C2/C(=C(/O)c3ccccc3)C(=O)C(=O)N2CCCN(C)C)cc1OC (configuration not stated)	none (no result: PTEN del growth, HCT116 bCat-KO, Insulin prom up)
CCOC(=O)Cn1c2ccc(F)cc2c2nc(C)sc21	Insulin prom up 3.68 (no result: PTEN del growth, HCT116 bCat-KO)
COc1ccc(OCC(=O)Nc2ccc(S(=O)(=O)N3CCOCC3)cc2)cc1	none
Cc1cc(C)cc(OCC(=O)N/N=C/c2ccc([N+](=O)[O-])o2)c1	L major viab 96 (no result: PTEN del growth, HCT116 bCat-KO, Insulin prom inh)
CCN(CC)C(=O)c1c(NC(=O)c2ccccc2)sc(C)c1C	none
Cc1cccc(Nc2nc3c(S(=O)(=O)c4ccccc4)nnn3c3ccccc23)c1	L major viab 50.5
Nc1nc(Cl)cc(N2CCCC2)n1	none (no result: PTEN del growth, HCT116 bCat-KO, Insulin prom inh)
COc1cc([N+](=O)[O-])ccc1NC(=O)COC(=O)c1n[nH]c2ccccc12	L major viab 60
Cc1nnc(SCC(=O)NCC2CCCCC2)n(N)c1=O	none
CCCC(=O)Nc1sc(C)c(C)c1C#N	none (no result: PTEN del growth, HCT116 bCat-KO, Insulin prom inh)
CC(C)CC(=O)Nc1cccc(NC(=O)c2ccccc2Cl)c1	L major viab 59
Cc1[nH]n(-c2ccccc2)c(=O)c1C(c1ccccc1C(=O)O)c1c(C)[nH]n(-c2ccccc2)c1=O	none
COc1ccccc1Nc1nc2nonc2nc1N1CCCCC1C (configuration not stated)	L major viab 91
O=C(Nc1ccc([N+](=O)[O-])cc1)Nc1nc(-c2ccc(Cl)s2)cs1	PTEN del growth 1.2, L major viab 81.5, HCT116 bCat-KO 1.5, Insulin prom inh 77.8
COc1ccc(-c2nc(CS(=O)CC(=O)NCC3CCCO3)c(C)o2)cc1 (configuration not stated)	none (no result: Insulin prom inh)
COc1ccc(N2C(=O)CC(NNC(=O)c3cc(C)oc3C)C2=O)cc1 (configuration not stated)	none (no result: PTEN del growth, HCT116 bCat-KO, Insulin prom inh)
Cc1nnsc1C(=O)NNc1ccc(C(C)(C)C)cc1	none (no result: PTEN del growth, L major viab, HCT116 bCat-KO, Insulin prom inh, Autophagy HCS)
Cc1ccc(NC(=O)c2ccc(NCCCN3CCC(C)CC3)c([N+](=O)[O-])c2)cc1F	L major viab 84.0 (no result: PTEN del growth, HCT116 bCat-KO)
O=C(CCc1ccccc1)Nc1nc2ccc(S(=O)(=O)N3CCOCC3)cc2s1	none
CCOC(=O)c1sc(NC(=S)NC(=O)c2ccccc2)c(C(=O)OCC)c1C	Autophagy HCS active
COc1ccccc1CNCC(O)(c1ccc(Cl)cc1)c1ccc(Cl)cc1	L major viab 100 (no result: Insulin prom inh)
c1ccc(CNc2ncnc3c2cnn3-c2ccccc2)cc1	none (no result: Insulin prom inh)
COC(=O)c1ccc(C2/C(=C(/O)c3ccc(OC)cc3)C(=O)C(=O)N2Cc2ccco2)cc1 (configuration not stated)	none (no result: PTEN del growth, HCT116 bCat-KO, Insulin prom up, Insulin prom inh)
COc1c(Cl)cnn(-c2ccc(C)cc2)c1=O	PTEN del growth 1.1, HCT116 bCat-KO 1.2
O=S(=O)(CC(CN1CCCCC1)N1CCCCC1)c1ccccc1 (configuration not stated)	L major viab 98 (no result: PTEN del growth, HCT116 bCat-KO, Insulin prom inh)
COC(=O)c1ccc(-c2nc3ccccc3[nH]2)cc1	Insulin prom inh 64
NNc1nc(Nc2ccccc2)nc(Nc2ccccc2)n1	L major viab 100 (no result: PTEN del growth, HCT116 bCat-KO, Insulin prom up)
CCOC(=O)c1cc(N)cc([N+](=O)[O-])c1	none
Cc1nc(C)c(-c2csc(Nc3cccnc3)n2)s1	Insulin prom inh 87.1
Cc1cccc(C2N(c3nccs3)C(=O)C3CCCN32)c1 (configuration not stated)	none (no result: Insulin prom inh)
COC(=O)[C@@H](NC(=O)NCc1ccc(F)cc1)C(C)C	none (no result: Insulin prom up)
CCC(C)N(C)Cc1cccc(C2(O)CCN(S(=O)(=O)c3ccc(F)cc3)CC2)c1 (configuration not stated)	L major viab 100
CC1CCC2(CC1)NC(=O)N(Cc1cccc(C(F)(F)F)c1)C2=O (configuration not stated)	L major viab 100 (no result: PTEN del growth, HCT116 bCat-KO)
COc1ccc2cc(C(=O)Nc3ccc(O)cc3)sc(=O)c2c1OC	L major viab 100.2
Cc1ccc(NC(=S)N(CCN(C)C)C(C)c2cccnc2)c(C)c1 (configuration not stated)	none (no result: PTEN del growth, HCT116 bCat-KO, Insulin prom up, Insulin prom inh)
O=C(Nc1ccc(Cl)cc1)N1CCCN(Cc2ccccc2F)C1	L major viab 57
COc1cc(/C=N/NC(N)=O)ccc1OCC(=O)Nc1cc(C)c(C)cc1Br	Autophagy HCS active (no result: PTEN del growth, HCT116 bCat-KO, Insulin prom inh)
O=C1CSC(c2cn(-c3ccccc3)nc2-c2ccc3c(c2)OCCO3)N1CCN1CCOCC1 (configuration not stated)	none (no result: Insulin prom up)
COc1ccc(N2CCN(CCCNC(=O)Nc3ccccc3)CC2)cc1	none (no result: Insulin prom up)
CCOC(=O)c1cc(-c2ccccc2)sc1NC(=S)Nc1cc(C)ccn1	Autophagy HCS active (no result: Insulin prom inh)
CCCCC(NC(=O)c1ccccc1)C(=O)OCC(=O)N1c2ccccc2Sc2ccccc21 (configuration not stated)	L major viab 75 (no result: Insulin prom up)
